Test results reported in PubChem BioAssay AID1159580 (chemical genetic matrix, 2015).
The campaign covered roughly 5,500 compounds. About 2,000 (36%) were called active. Not shown: some 18% with an inconclusive outcome. Cut-off read from the data, not from the text of the source: active = normalized growth mostly below about 0.91 (no sharp cut-off); inconclusive = no clear call, values can overlap the other calls; inactive = mostly above about 0.92. The list shows a part of the results.

Test: chemical genetic growth profiling, strain panel (AID 1159580);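 note: tested at 20 µM; growth read once vehicle control cultures reached saturation at 30 °C; 1 = growth at the plate median or of vehicle wells; lower values mean less growth of the strain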
Conditions: growth OD

Measured: normalized growth

C[C@]12C=CC(=O)C=C1CCC1C2C(=O)C[C@@]2(C)C1CC[C@]2(O)C(=O)CO (stereo partly specified)
inactive: S. cerevisiae deletion strains, locus YJR075W, strain HOC1, stronger effect = lower value 0.985 | S. cerevisiae deletion strains, locus YKL009W, strain mrt4, stronger effect = lower value 0.979 | S. cerevisiae deletion strains, locus YKL068W, stronger effect = lower value 0.989 | S. cerevisiae deletion strains, locus YKL085W, strain MDH1 (second series), stronger effect = lower value 0.998 | S. cerevisiae deletion strains, locus YKL085W, strain MDH1, stronger effect = lower value 0.998 | S. cerevisiae deletion strains, locus YKL160W, strain elf1, stronger effect = lower value 0.97 | S. cerevisiae deletion strains, locus YKL190W, strain CNB1, stronger effect = lower value 0.989 | S. cerevisiae deletion strains, locus YKR001C, strain vps1, stronger effect = lower value 0.995 | S. cerevisiae deletion strains, locus YKR026C, strain gcn3, stronger effect = lower value 0.997 | S. cerevisiae deletion strains, locus YKR091W, strain srl3, stronger effect = lower value 0.997 | S. cerevisiae deletion strains, locus YLL001W, strain dnm1, stronger effect = lower value 0.955 | S. cerevisiae deletion strains, locus YLL026W, stronger effect = lower value 0.986 | S. cerevisiae deletion strains, locus YLL041C, strain sdh2, stronger effect = lower value 0.994 | S. cerevisiae deletion strains, locus YLR027C, strain aat2, stronger effect = lower value 0.978 | S. cerevisiae deletion strains, locus YLR039C, strain RIC1, stronger effect = lower value 0.993 | S. cerevisiae deletion strains, locus YLR058C, strain SHM2, stronger effect = lower value 0.978 | S. cerevisiae deletion strains, locus YLR102C, strain apc9, stronger effect = lower value 0.99 | S. cerevisiae deletion strains, locus YLR113W, strain HOG1, stronger effect = lower value 1.03 | S. cerevisiae deletion strains, locus YLR221C, strain rsa3, stronger effect = lower value 1.01 | S. cerevisiae deletion strains, locus YLR258W, strain gsy2, stronger effect = lower value 1.02 | S. cerevisiae deletion strains, locus YLR262C, strain YPT6 (second series), stronger effect = lower value 0.986 | S. cerevisiae deletion strains, locus YLR262C, strain YPT6, stronger effect = lower value 0.968 | S. cerevisiae deletion strains, locus YLR268W, strain sec22, stronger effect = lower value 1.05 | S. cerevisiae deletion strains, locus YLR320W, strain mms22, stronger effect = lower value 0.985 | S. cerevisiae deletion strains, locus YLR330W, strain CHS5, stronger effect = lower value 0.998 | S. cerevisiae deletion strains, locus YLR342W, strain FKS1 (second series), stronger effect = lower value 1.01 | S. cerevisiae deletion strains, locus YLR342W, strain FKS1, stronger effect = lower value 0.978 | S. cerevisiae deletion strains, locus YLR357W, strain rsc2, stronger effect = lower value 0.992 | S. cerevisiae deletion strains, locus YLR370C, strain arc18, stronger effect = lower value 0.994 | S. cerevisiae deletion strains, locus YLR371W, strain rom2, stronger effect = lower value 0.974 | S. cerevisiae deletion strains, locus YLR384C, strain iki3, stronger effect = lower value 0.985 | S. cerevisiae deletion strains, locus YLR418C, strain cdc73, stronger effect = lower value 0.985 | S. cerevisiae deletion strains, locus YML016C, strain PPZ1, stronger effect = lower value 0.991 | S. cerevisiae deletion strains, locus YML032C, strain rad52, stronger effect = lower value 1.01 | S. cerevisiae deletion strains, locus YML120C, strain ndi1, stronger effect = lower value 0.986 | S. cerevisiae deletion strains, locus YML124C, strain tub3, stronger effect = lower value 0.983 | S. cerevisiae deletion strains, locus YMR058W, strain fet3, stronger effect = lower value 0.996 | S. cerevisiae deletion strains, locus YMR078C, strain ctf18, stronger effect = lower value 0.979 | S. cerevisiae deletion strains, locus YMR125W, strain sto1, stronger effect = lower value 0.987 | S. cerevisiae deletion strains, locus YMR129W, stronger effect = lower value 1 | S. cerevisiae deletion strains, locus YMR205C, strain PFK2, stronger effect = lower value 0.988 | S. cerevisiae deletion strains, locus YMR223W, strain ubp8, stronger effect = lower value 0.963 | S. cerevisiae deletion strains, locus YMR231W, strain pep5, stronger effect = lower value 1.02 | S. cerevisiae deletion strains, locus YMR263W, strain SAP30, stronger effect = lower value 0.992 | S. cerevisiae deletion strains, locus YMR307W, strain GAS1, stronger effect = lower value 0.991 | S. cerevisiae deletion strains, locus YNL067W, strain RPL9B, stronger effect = lower value 0.992 | S. cerevisiae deletion strains, locus YNL071W, strain lat1, stronger effect = lower value 1.01 | S. cerevisiae deletion strains, locus YNL153C, strain GIM3, stronger effect = lower value 0.99 | S. cerevisiae deletion strains, locus YNL183C, strain NPR1, stronger effect = lower value 0.986 | S. cerevisiae deletion strains, locus YNL209W, strain ssb2, stronger effect = lower value 1.01 | S. cerevisiae deletion strains, locus YNL233W, strain BNI4, stronger effect = lower value 0.997 | S. cerevisiae deletion strains, locus YNL248C, strain rpa49, stronger effect = lower value 1 | S. cerevisiae deletion strains, locus YNL250W, strain rad50, stronger effect = lower value 0.981 | S. cerevisiae deletion strains, locus YNL271C, strain bni1, stronger effect = lower value 0.999 | S. cerevisiae deletion strains, locus YNL298W, strain CLA4, stronger effect = lower value 0.982 | S. cerevisiae deletion strains, locus YNL307C, strain MCK1, stronger effect = lower value 0.998 | S. cerevisiae deletion strains, locus YNL322C, strain KRE1 (second series), stronger effect = lower value 0.998 | S. cerevisiae deletion strains, locus YNL322C, strain KRE1, stronger effect = lower value 0.994 | S. cerevisiae deletion strains, locus YNR049C, strain mso1, stronger effect = lower value 0.999 | S. cerevisiae deletion strains, locus YNR052C, strain pop2, stronger effect = lower value 0.995 | S. cerevisiae deletion strains, locus YOL006C, strain TOP1, stronger effect = lower value 0.938 | S. cerevisiae deletion strains, locus YOL012C, strain htz1 0.891 | S. cerevisiae deletion strains, locus YOL147C, strain pex11, stronger effect = lower value 0.999 | S. cerevisiae deletion strains, locus YOR001W, strain rrp6, stronger effect = lower value 0.976 | S. cerevisiae deletion strains, locus YOR061W, strain CKA2, stronger effect = lower value 0.963 | S. cerevisiae deletion strains, locus YOR069W, strain VPS5, stronger effect = lower value 0.997 | S. cerevisiae deletion strains, locus YOR070C, strain gyp1, stronger effect = lower value 1.01 | S. cerevisiae deletion strains, locus YOR080W, strain dia2, stronger effect = lower value 0.992 | S. cerevisiae deletion strains, locus YOR083W, strain WHI5, stronger effect = lower value 0.964 | S. cerevisiae deletion strains, locus YOR106W, strain vam3, stronger effect = lower value 0.993 | S. cerevisiae deletion strains, locus YOR136W, strain idh2, stronger effect = lower value 0.982 | S. cerevisiae deletion strains, locus YOR144C, strain elg1, stronger effect = lower value 0.985 | S. cerevisiae deletion strains, locus YOR184W, strain ser1, stronger effect = lower value 0.973 | S. cerevisiae deletion strains, locus YOR231W, strain MKK1, stronger effect = lower value 1.01 | S. cerevisiae deletion strains, locus YOR265W, strain rbl2, stronger effect = lower value 0.993 | S. cerevisiae deletion strains, locus YOR270C, strain vph1, stronger effect = lower value 1.02 | S. cerevisiae deletion strains, locus YOR290C, strain snf2, stronger effect = lower value 1.03 | S. cerevisiae deletion strains, locus YOR316C, strain cot1, stronger effect = lower value 0.985 | S. cerevisiae deletion strains, locus YPL051W, strain arl3, stronger effect = lower value 0.989 | S. cerevisiae deletion strains, locus YPL055C, strain LGE1, stronger effect = lower value 0.94 | S. cerevisiae deletion strains, locus YPL078C, strain atp4, stronger effect = lower value 0.955 | S. cerevisiae deletion strains, locus YPL106C, strain sse1, stronger effect = lower value 1.01 | S. cerevisiae deletion strains, locus YPL240C, strain hsp82, stronger effect = lower value 0.987 | S. cerevisiae deletion strains, locus YPL241C, strain CIN2, stronger effect = lower value 0.997 | S. cerevisiae deletion strains, locus YPL256C, strain CLN2, stronger effect = lower value 1.05 | S. cerevisiae deletion strains, locus YPR119W, strain clb2, stronger effect = lower value 0.982 | S. cerevisiae deletion strains, locus YPR141C, strain kar3, stronger effect = lower value 0.98 | S. cerevisiae deletion strains, locus YPR163C, strain tif3, stronger effect = lower value 0.986 | S. cerevisiae deletion strains, locus YPR167C, strain met16, stronger effect = lower value 0.996 | S. cerevisiae deletion strains, strain wtn01, stronger effect = lower value 0.992 | S. cerevisiae strains, strain wild type, stronger effect = lower value 0.986
